Measured values reported in PubChem BioAssay (NCATS).
Inconclusive results are not listed. Activity calls are given as the source filed them. The call rests on the fitted dose curve; in most records, active means well fitted curve in the direction sought with a large enough effect; inconclusive means small, poorly fitted or top-dose-only effect, or another doubt; inactive means no such curve, though single readings can be large; an effect the other way counts as inactive or inconclusive.

Experiments:
[1] = qHTS of pediatric cancer cell lines to identify multiple opportunities for drug repurposing: Confirmatory screen for Rh30 cells (AID 1347126); further: nearly all actives have a fitted effect of over 55% in size; further: potency means the concentration at half of the fitted maximal effect
In short: (§1)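 Cells (500-1,000/well) in growth media were settled 5 h at 37 degrees C, then given compounds for 48 h. Viability was read as CellTiter-Glo luminescence. Primary runs used MIPE at 11 points (0.78 nM-46 µM) and NPC at 8 points (0.59 nM-46 µM); follow-ups used 11 points.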

[2] = qHTS of pediatric cancer cell lines to identify multiple opportunities for drug repurposing: Confirmatory screen for OHS-50 cells (AID 1347128);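 further: compound exposure lasted 48 h at 37 degrees C; nearly all actives have a fitted effect of over 55% in size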; further: potency means the concentration at half of the fitted maximal effect
In short: as §1

[3] = qHTS of pediatric cancer cell lines to identify multiple opportunities for drug repurposing: Confirmatory screen for SK-N-SH cells (AID 1347129);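 further: cells exposed to compound for 48 h before viability read; nearly all actives have a fitted effect of over 60% in size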; further: potency means the concentration at half of the fitted maximal effect
In short: as §1

[4] = tested on: Zika virus NS2B-NS3 protease; experiment: Primary screen GU AMC qHTS for Zika virus inhibitors (AID 1347154); further: nearly all actives have a fitted effect of over 70% in size; further: potency means the concentration at half of the fitted maximal effect
In short: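 Unlinked Zika NS2B hydrophilic domain/NS3 protease domain noncovalent complex (25 nM final) in 10 mM Tris-HCl pH 8.0, 0.01% Tween 20, with AMC peptide substrate. Fluorescence (ex 340, em 450 nm) change over 15 min, room temperature; percent inhibition fitted to 4-parameter Hill equation.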

[5] = qHTS of pediatric cancer cell lines to identify multiple opportunities for drug repurposing: Confirmatory screen for Saos-2 cells (AID 1347127); further: nearly all actives have a fitted effect of over 60% in size; further: potency means the concentration at half of the fitted maximal effect
In short: as §1

[6] = tested on: Zika virus NS2B-NS3 protease (unlinked); experiment: Optimization of GU AMC qHTS for Zika virus inhibitors: Unlinked NS2B-NS3 protease assay (AID 1347151); further: nearly all actives have a fitted effect of over 80% in size; further: potency means the concentration at half of the fitted maximal effect
In short: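 In this qHTS, compounds acted on 25 nM unlinked Zika NS2B–NS3 in pH 8.0 Tris/Tween buffer. Cleavage of an AMC peptide ran 15 min at room temperature, to about 20% conversion.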

[7] = Vero cells viability qHTS for Zika virus inhibitors (AID 1347167)
In short: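 To flag cytotoxic protease inhibitors, viability is measured by ATP-dependent luminescence (CellTiter Glo) after cells attached overnight receive compound for 24 to 48 hours in DMEM with 4% FBS.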

[8] = biological target: N-terminal Xaa-Pro-Lys N-methyltransferase 1 (Homo sapiens) (UniProt Q9BV86); experiment: qHTS Assay for Inhibitors of N-terminal methyltransferase 1 (NTMT1): LOPAC validation of the NTMT1 SAHH-coupled ThioGlo3 Assay (AID 1347143);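 further: SAH from peptide methylation measured as thiol fluorescence via SAHH coupling and ThioGlo3; nearly all actives have a fitted effect of over 70% in size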; further: potency means the concentration at half of the fitted maximal effect
In short: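 In this qHTS pilot against the LOPAC set, 125nM NTMT1 met compounds tested at multiple concentrations, and fluorescence was normalized to background.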

[9] = tested on: Zika virus NS2B-NS3 protease (unlinked complex); experiment: Primary screen GU Rhodamine qHTS for Zika virus inhibitors: Unlinked NS2B-NS3 protease assay (AID 1347159); further: nearly all actives have a fitted effect of over 60% in size
In short: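 Buffer 10 mM Tris-HCl pH 8.0, 0.01% Tween 20. Unlinked protease 25 nM; compound preincubation 15 min, RT, protected from light. Substrate Rhod110, 1.5 microM; ~15% conversion in 15 min.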

[10] = tested on: Zika virus NS2B-NS3 protease (linked construct); experiment: Primary screen NINDS Rhodamine qHTS for Zika virus inhibitors (AID 1347160); conditions: outcome: dose series up to 57.1 µM unless noted; further: nearly all actives have a fitted effect of over 55% in size
In short: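 Aprotinin served as in-plate control. Conditions: 25 nM linked NS2B-NS3, pH 8.0 Tris buffer, titrated compounds, 15 min preincubation and 15 min reaction with 1.5 microM Rhod110 substrate at room temperature.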

[11] = biological target: Lysine-specific demethylase 5B (Homo sapiens) (UniProt Q9UGL1); experiment: Optimization screen for KDM5B Histone Demethylases FDH coupled qHTS against the LOPAC library (AID 1347166)
In short: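 KDM5BDeltaAP (200nM final) in 50mM HEPES pH 7.5, 0.01% Tween-20 was preincubated with compound for 10 min at room temperature. A substrate mix of 12.5uM H3K4Me3, 25uM a-ketoglutarate, ascorbate, Fe2+, NAD+ and formaldehyde dehydrogenase was then added. NADH fluorescence (340/450 nm) was read initially and after 30 min.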

Measured: Potency

Sequence of Lysine-specific demethylase 5B (Homo sapiens) (Q9UGL1 whole entry, looked up): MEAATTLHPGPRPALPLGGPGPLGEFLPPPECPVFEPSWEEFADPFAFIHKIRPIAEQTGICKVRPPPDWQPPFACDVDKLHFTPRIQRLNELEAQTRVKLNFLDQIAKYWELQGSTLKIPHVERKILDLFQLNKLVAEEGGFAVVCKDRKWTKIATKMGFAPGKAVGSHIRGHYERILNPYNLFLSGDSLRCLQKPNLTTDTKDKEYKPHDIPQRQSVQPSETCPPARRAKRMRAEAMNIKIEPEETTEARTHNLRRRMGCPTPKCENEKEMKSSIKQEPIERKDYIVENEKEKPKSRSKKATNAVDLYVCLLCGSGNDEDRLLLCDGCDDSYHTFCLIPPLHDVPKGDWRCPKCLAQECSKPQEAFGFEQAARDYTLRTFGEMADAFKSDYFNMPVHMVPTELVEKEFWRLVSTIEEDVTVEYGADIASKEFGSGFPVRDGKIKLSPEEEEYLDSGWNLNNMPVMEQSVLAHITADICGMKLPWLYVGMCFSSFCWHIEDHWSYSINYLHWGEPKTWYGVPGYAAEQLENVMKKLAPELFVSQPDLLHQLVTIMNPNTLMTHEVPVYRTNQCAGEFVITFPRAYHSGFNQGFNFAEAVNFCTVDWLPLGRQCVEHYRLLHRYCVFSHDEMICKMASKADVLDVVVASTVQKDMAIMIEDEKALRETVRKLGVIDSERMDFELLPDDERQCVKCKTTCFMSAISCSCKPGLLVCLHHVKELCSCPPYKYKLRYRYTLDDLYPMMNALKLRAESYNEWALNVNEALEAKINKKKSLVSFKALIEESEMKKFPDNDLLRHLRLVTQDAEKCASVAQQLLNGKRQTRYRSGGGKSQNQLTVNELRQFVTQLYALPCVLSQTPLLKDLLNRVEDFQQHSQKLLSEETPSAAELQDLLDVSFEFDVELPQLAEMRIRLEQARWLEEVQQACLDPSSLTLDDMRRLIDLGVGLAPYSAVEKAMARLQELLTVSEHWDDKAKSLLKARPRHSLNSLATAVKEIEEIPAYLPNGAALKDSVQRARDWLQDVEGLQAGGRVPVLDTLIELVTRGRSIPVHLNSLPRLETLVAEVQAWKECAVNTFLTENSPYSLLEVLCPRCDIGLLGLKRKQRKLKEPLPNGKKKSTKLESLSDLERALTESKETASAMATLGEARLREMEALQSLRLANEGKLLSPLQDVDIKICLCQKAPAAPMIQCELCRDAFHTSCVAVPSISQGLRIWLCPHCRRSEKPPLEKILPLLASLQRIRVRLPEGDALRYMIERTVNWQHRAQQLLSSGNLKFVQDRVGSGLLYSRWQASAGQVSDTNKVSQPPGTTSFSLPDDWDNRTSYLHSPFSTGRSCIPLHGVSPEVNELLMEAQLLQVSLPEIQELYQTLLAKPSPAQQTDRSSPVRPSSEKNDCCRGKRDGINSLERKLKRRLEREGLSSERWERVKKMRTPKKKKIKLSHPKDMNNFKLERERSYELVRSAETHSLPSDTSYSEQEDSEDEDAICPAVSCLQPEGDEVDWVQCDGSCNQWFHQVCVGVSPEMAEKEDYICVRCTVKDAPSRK
Sequence of N-terminal Xaa-Pro-Lys N-methyltransferase 1 (Homo sapiens) (Q9BV86 whole entry, looked up): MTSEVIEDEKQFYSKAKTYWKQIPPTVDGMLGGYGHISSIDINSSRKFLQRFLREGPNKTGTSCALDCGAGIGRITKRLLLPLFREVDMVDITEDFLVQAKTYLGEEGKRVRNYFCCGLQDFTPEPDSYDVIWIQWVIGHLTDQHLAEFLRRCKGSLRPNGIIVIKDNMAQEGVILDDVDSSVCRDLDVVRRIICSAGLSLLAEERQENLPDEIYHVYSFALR

CCCCC(CC)CNC(=O)CC(C)OC(=O)CCC(=O)O (stereo not drawn)
inactive: [1] | [2] | [3] | [4]

COc1c(C)c2c(c(O)c1C/C=C(\C)CCC(=O)OCCN1CCOCC1)C(=O)OC2
active: [6] 21.5 µM
inactive: [5] | [7]

CCCC(=O)O[C@]1(C(=O)CCl)[C@@H](C)C[C@H]2[C@@H]3CCC4=CC(=O)C=C[C@]4(C)[C@@]3(F)C(=O)C[C@@]21C
inactive: [1] | [5] | [2] | [3] | [4]

Nc1c2ccccc2nc2ccccc12
active: [1] 7.37 µM | [2] 3.69 µM | [3] 8.33 µM | [4] 35.5 µM

Cc1ccc(C(=O)Oc2ccc(C(O)CNC(C)(C)C)cc2OC(=O)c2ccc(C)cc2)cc1 (stereo not drawn)
inactive: [1] | [5]

O=[N+]([O-])c1ccc(O)c2ncccc12
inactive: [4]
active: [3] 9.35 µM

Clc1ccc2c(c1)N=C(N1CCNCC1)c1ccccc1N2
inactive: [8] | [6] | [4] | [9] | [10] | [11]

COc1cc(/C=C/C(N)=O)cc(OC)c1OC
inactive: [2] | [3] | [4]

CCC(=O)O[C@]1(C(=O)COC)[C@@H](C)C[C@H]2[C@@H]3CCC4=CC(=O)C=C[C@]4(C)C3(F)[C@@H](O)C[C@@]21C (stereo partly drawn)
inactive: [1] | [2] | [3] | [4]

CC(=O)[C@@]1(O)CC[C@H]2[C@@H]3C[C@H](C)C4=CC(=O)CC[C@]4(C)[C@H]3CC[C@@]21C
inactive: [5] | [2] | [3]
active: [1] 0.414 µM

CN(C)CCN(Cc1ccsc1)c1ccccn1
inactive: [1] | [5] | [3] | [4]

Cc1cc(OCCOCC[N+](C)(C)Cc2ccccc2)ccc1C(C)(C)CC(C)(C)C
active: [1] 13.1 µM | [5] 7.37 µM | [2] 14.7 µM | [3] 20.9 µM

Nc1ccc2cc3ccc(N)cc3nc2c1
active: [1] 7.37 µM | [2] 20.8 µM | [3] 5.26 µM

COc1ccccc1N1CCN(CCN2C(=O)CC3(CCCC3)CC2=O)CC1
inactive: [6] | [4] | [9] | [10] | [11]
active: [8] 56.2 µM

CC(=O)O[C@@H]1C(=O)O[C@@H]2[C@H]1OC(=O)[C@@H]2OC(C)=O
inactive: [5] | [2] | [3] | [4] | [9] | [10]
active: [1] 5.85 µM

CC(C)=CCC/C(C)=C/CC/C(C)=C/C(=O)OCC(=O)[C@@]1(O)CC[C@H]2[C@@H]3CCC4=CC(=O)C=C[C@]4(C)[C@H]3[C@@H](O)C[C@@]21C
inactive: [3]
active: [5] 18.5 µM

O=C1NC(c2cccc([N+](=O)[O-])c2)=CCN1c1ccccc1O
inactive: [6] | [4] | [9] | [10] | [11]
active: [8] 50.1 µM

CC(=O)OCC(=O)[C@@]1(O)[C@H](OC(C)=O)C[C@H]2[C@@H]3CCC4=CC(=O)C=C[C@]4(C)[C@@]3(F)[C@@H](O)C[C@@]21C
inactive: [5] | [2] | [3]

Cc1nc(N)nc(N)c1-c1ccc(Cl)c(Cl)c1
active: [2] 1.31 µM
inactive: [1] | [3] | [4]

Nc1ncnc2n[nH]c(Nc3ccc(F)cc3)c12
inactive: [8] | [6] | [4] | [9] | [10] | [11]

CC(C)N(CCC(=O)c1ccc2ccccc2c1)Cc1ccccc1
inactive: [8] | [4] | [10]
active: [6] 26.7 µM

CC[C@@]1(O)C(=O)OCc2c1cc1n(c2=O)Cc2c-1nc1ccccc1c2/C=N/OC(C)(C)C
active: [1] 0.522 µM | [5] 0.0165 µM | [2] 0.0369 µM | [3] 1.87 µM | [4] 14.4 µM

C[C@]12CCC(=O)C=C1CC[C@@H]1[C@@H]2[C@@H](O)C[C@@]2(C)[C@H]1CC[C@]2(O)C(=O)COC(=O)CCC(=O)O
inactive: [1] | [5] | [2] | [3]

N=C(N)c1ccc(OCCCOc2ccc(C(=N)N)cc2)cc1
inactive: [1] | [5] | [2] | [3]

CCc1cc2cc(OC)c(OC)cc2c(Cc2ccccc2)n1
inactive: [1] | [5] | [3] | [4]

CO[C@@H]1[C@@H](OC)[C@H](C)[C@@](O)(CC(=O)O)O[C@H]1[C@H](C)[C@H]1O[C@@]2(CC[C@@](C)([C@H]3CC[C@@](C)([C@@H]4O[C@@H]([C@H]5O[C@](C)(O)[C@H](C)C[C@@H]5C)C[C@@H]4OC4C[C@H](OC)[C@@H](OC)[C@H](C)O4)O3)O2)C[C@H](O)[C@H]1C (stereo partly drawn)
active: [1] 7.37 µM | [5] 1.17 µM | [2] 0.657 µM | [3] 1.48 µM
inactive: [4]
